Reference: PubChem BioAssay AID1159580 (chemical genetic matrix, 2015)
About 2,000 (36%) of roughly 5,500 compounds were called active. About 18% were inconclusive and are not listed. No stated cut-off is given here; in the data, active means normalized growth mostly below about 0.91 (no sharp cut-off); inconclusive means no clear call, values can overlap the other calls; inactive means mostly above about 0.92. The list shows a part of the results.

Assay: chemical genetic growth profiling, strain panel (AID 1159580);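 further: tested at 20 µM; growth read once vehicle control cultures reached saturation at 30 °C; 1 = growth at the plate median or of vehicle wells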
Settings: S. cerevisiae deletion strains, growth OD

Measured: normalized growth

O=S(=O)(NC(=S)Nc1ccc(Cl)c(Cl)c1)c1ccccc1
inactive: locus YAR019C, strain CDC15, stronger effect = lower value 1.01 | locus YBL105C, strain PKC1, stronger effect = lower value 1.01 | locus YBR135W, strain CKS1, stronger effect = lower value 0.997 | locus YBR136W, strain MEC1, stronger effect = lower value 1 | locus YBR160W, strain CDC28, stronger effect = lower value 1 | locus YDL017W, strain CDC7, stronger effect = lower value 1.01 | locus YDL028C, strain MPS1, stronger effect = lower value 1 | locus YDL101C, strain DUN1, stronger effect = lower value 1.01 | locus YDL108W, strain KIN28, stronger effect = lower value 1 | locus YDL132W, strain cdc53, stronger effect = lower value 0.993 | locus YDL214C, strain PRR2, stronger effect = lower value 1.02 | locus YDR052C, strain DBF4, stronger effect = lower value 1.01 | locus YDR054C, strain cdc34, stronger effect = lower value 1.01 | locus YDR226W, strain ADK1, stronger effect = lower value 0.991 | locus YDR477W, strain SNF1, stronger effect = lower value 1.02 | locus YER123W, strain YCK3, stronger effect = lower value 1 | locus YER133W, strain GLC7, stronger effect = lower value 1.01 | locus YFL009W, strain cdc4, stronger effect = lower value 1.01 | locus YFL029C, strain CAK1, stronger effect = lower value 1 | locus YFR003C, strain YPI1, stronger effect = lower value 1 | locus YFR019W, strain FAB1, stronger effect = lower value 1 | locus YFR028C, strain CDC14, stronger effect = lower value 1 | locus YGR040W, strain KSS1, stronger effect = lower value 1.01 | locus YGR052W, strain FMP48, stronger effect = lower value 1.12 | locus YGR092W, strain DBF2, stronger effect = lower value 0.988 | locus YHR030C, strain SLT2, stronger effect = lower value 1.1 | locus YHR079C, strain IRE1, stronger effect = lower value 1 | locus YHR082C, strain KSP1, stronger effect = lower value 1.09 | locus YHR205W, strain SCH9, stronger effect = lower value 0.995 | locus YIL147C, strain SLN1, stronger effect = lower value 1 | locus YJL095W, strain BCK1, stronger effect = lower value 1.05 | locus YJL128C, strain PBS2, stronger effect = lower value 0.995 | locus YJL157C, strain FAR1, stronger effect = lower value 1.01 | locus YJR016C, strain ILV3, stronger effect = lower value 0.995 | locus YJR066W, strain TOR1 (second series), stronger effect = lower value 0.992 | locus YJR066W, strain TOR1, stronger effect = lower value 1.13 | locus YKL048C, strain ELM1, stronger effect = lower value 1.02 | locus YKL067W, strain YNK1, stronger effect = lower value 0.995 | locus YKL101W, strain HSL1, stronger effect = lower value 1 | locus YKL193C, strain SDS22, stronger effect = lower value 1 | locus YKL203C, strain TOR2, stronger effect = lower value 1.07 | locus YLR113W, strain HOG1, stronger effect = lower value 1.03 | locus YLR133W, strain CKI1, stronger effect = lower value 1.01 | locus YLR403W, strain SFP1, stronger effect = lower value 1.02 | locus YML070W, strain DAK1, stronger effect = lower value 0.999 | locus YMR001C, strain CDC5, stronger effect = lower value 1 | locus YMR205C, strain PFK2 (second series), stronger effect = lower value 1 | locus YMR277W, strain FCP1, stronger effect = lower value 1 | locus YNL006W, strain LST8, stronger effect = lower value 0.984 | locus YNL020C, strain ARK1, stronger effect = lower value 1 | locus YNL161W, strain CBK1, stronger effect = lower value 0.996 | locus YNL183C, strain NPR1, stronger effect = lower value 0.986 | locus YNL207W, strain RIO2, stronger effect = lower value 1.01 | locus YNL222W, strain SSU72, stronger effect = lower value 0.995 | locus YNL307C, strain MCK1 (second series), stronger effect = lower value 0.987 | locus YOL078W, strain AVO1, stronger effect = lower value 1 | locus YOL136C, strain PFK27, stronger effect = lower value 1 | locus YOR061W, strain CKA2, stronger effect = lower value 1.02 | locus YOR119C, strain RIO1, stronger effect = lower value 1.13 | locus YOR231W, strain MKK1, stronger effect = lower value 1.02 | locus YOR329C, strain SCD5, stronger effect = lower value 1.01 | locus YPL031C, strain PHO85, stronger effect = lower value 1.02 | locus YPL153C, strain RAD53, stronger effect = lower value 1 | locus YPL204W, strain HRR25, stronger effect = lower value 0.999 | locus YPL209C, strain IPL1, stronger effect = lower value 0.996 | locus YPL256C, strain CLN2, stronger effect = lower value 1.01 | locus YPR025C, strain CCL1, stronger effect = lower value 0.998 | locus YPR106W, strain ISR1, stronger effect = lower value 1.01 | locus YPR111W, strain DBF20, stronger effect = lower value 0.994 | strain NNK1, stronger effect = lower value 1 | strain TSCII, stronger effect = lower value 0.999

COc1ccc(C(=O)NCc2cccnc2)cc1C(=O)NCc1cccnc1
inactive: locus YAL040C, strain CLN3, stronger effect = lower value 0.994 | locus YCL061C, strain MRC1 (second series), stronger effect = lower value 1.01 | locus YDR150W, strain NUM1, stronger effect = lower value 1 | locus YDR363W, strain ESC2, stronger effect = lower value 1 | locus YER002W, strain NOP16, stronger effect = lower value 0.997 | locus YJR075W, strain HOC1, stronger effect = lower value 1.02 | locus YMR307W, strain GAS1, stronger effect = lower value 1.01 | locus YNL128W, strain TEP1, stronger effect = lower value 1.01 | locus YNL153C, strain GIM3, stronger effect = lower value 1.02 | locus YNL175C, strain NOP13, stronger effect = lower value 1.02 | locus YNL197C, strain WHI3, stronger effect = lower value 1.04 | locus YNL224C, strain SQS1, stronger effect = lower value 1 | locus YOR083W, strain WHI5 (second series), stronger effect = lower value 1.02
